# Experimental data published in PubChem BioAssay (EPA / NIEHS).
# Inconclusive results are not listed. The source made the active and inactive calls. The calls were made as follows: active = hit-call score of the fitted dose curve at least 0.9, where 1 is the maximum; inconclusive = response in the unintended direction; inactive = score below 0.9.
# Target: Androgen Receptor/SRC-1 Co-activator, AR (gene 367) (UniProt P10275)
# Test: OT_AR_ARSRC1_0480: Odyssey Thera (OT) 8-hour HEK293T Protein-Complementation Assay for Androgen Receptor/SRC-1 Co-activator (AID 2283354);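 also: hits raise the complementation signal above DMSO so AC50 marks enhancers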
# Procedure, shortened: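 Reconstituted split-Venus YFP signal from AR–SRC-1 interaction, read by imaging 8 h post-dose in stable HEK293T lines. The 488 nm nucleus-to-cytoplasm ratio (≥400 cells/image) was fitted upward against DMSO.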
# Sequence of Androgen Receptor/SRC-1 Co-activator, AR (gene 367) (P10275 whole entry, looked up): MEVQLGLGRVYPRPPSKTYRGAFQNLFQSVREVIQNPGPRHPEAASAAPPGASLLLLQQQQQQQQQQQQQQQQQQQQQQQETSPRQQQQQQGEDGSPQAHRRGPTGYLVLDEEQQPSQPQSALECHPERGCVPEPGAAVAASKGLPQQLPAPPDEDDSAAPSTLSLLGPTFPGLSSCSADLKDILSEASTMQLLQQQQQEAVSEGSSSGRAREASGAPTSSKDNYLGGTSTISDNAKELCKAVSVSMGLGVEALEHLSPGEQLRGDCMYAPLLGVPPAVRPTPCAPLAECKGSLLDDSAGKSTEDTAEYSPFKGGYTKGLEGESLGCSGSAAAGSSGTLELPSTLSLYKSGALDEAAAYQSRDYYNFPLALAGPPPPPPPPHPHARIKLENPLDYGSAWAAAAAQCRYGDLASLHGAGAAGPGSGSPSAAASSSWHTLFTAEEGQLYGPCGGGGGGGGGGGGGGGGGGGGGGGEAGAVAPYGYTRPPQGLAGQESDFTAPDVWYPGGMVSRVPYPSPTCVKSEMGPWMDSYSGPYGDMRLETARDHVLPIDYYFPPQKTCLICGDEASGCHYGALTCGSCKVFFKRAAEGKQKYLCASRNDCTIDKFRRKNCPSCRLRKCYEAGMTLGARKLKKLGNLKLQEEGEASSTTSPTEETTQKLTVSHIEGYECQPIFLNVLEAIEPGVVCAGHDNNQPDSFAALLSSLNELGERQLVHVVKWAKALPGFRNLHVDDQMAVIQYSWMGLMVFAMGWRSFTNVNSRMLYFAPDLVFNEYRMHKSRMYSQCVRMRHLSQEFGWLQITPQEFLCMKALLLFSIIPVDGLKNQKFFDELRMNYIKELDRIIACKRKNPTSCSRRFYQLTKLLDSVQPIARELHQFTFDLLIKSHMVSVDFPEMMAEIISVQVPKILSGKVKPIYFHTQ
Structure (SMILES),outcome,AC50
CC(C)N1C(=O)N(c2ccccc2)CSC1=NC(C)(C)C,inactive,–
CC1(C)CCC(=Cc2ccc(Cl)cc2)C1(O)Cn1cncn1 (stereo unspecified),–,15.5 µM (active)
COCc1cnc(C2=NC(C)(C(C)C)C(=O)N2)c(C(=O)O)c1 (stereo unspecified),inactive,–
Clc1cccc(C(Cl)(Cl)Cl)n1,inactive,–
Cc1cnc(C2=NC(C)(C(C)C)C(=O)N2)c(C(=O)O)c1 (stereo unspecified),inactive,–
Nc1c(Cl)c(F)nc(OCC(=O)O)c1Cl,inactive,–
CCOc1cc(C(C)(C)C)ccc1C1COC(c2c(F)cccc2F)=N1 (stereo unspecified),–,20.4 µM (active)

# Target: rat Mineralocorticoid Receptor (MR), Nr3c2 (gene 25672) (UniProt P22199)
# Sequence (P22199 whole entry, looked up): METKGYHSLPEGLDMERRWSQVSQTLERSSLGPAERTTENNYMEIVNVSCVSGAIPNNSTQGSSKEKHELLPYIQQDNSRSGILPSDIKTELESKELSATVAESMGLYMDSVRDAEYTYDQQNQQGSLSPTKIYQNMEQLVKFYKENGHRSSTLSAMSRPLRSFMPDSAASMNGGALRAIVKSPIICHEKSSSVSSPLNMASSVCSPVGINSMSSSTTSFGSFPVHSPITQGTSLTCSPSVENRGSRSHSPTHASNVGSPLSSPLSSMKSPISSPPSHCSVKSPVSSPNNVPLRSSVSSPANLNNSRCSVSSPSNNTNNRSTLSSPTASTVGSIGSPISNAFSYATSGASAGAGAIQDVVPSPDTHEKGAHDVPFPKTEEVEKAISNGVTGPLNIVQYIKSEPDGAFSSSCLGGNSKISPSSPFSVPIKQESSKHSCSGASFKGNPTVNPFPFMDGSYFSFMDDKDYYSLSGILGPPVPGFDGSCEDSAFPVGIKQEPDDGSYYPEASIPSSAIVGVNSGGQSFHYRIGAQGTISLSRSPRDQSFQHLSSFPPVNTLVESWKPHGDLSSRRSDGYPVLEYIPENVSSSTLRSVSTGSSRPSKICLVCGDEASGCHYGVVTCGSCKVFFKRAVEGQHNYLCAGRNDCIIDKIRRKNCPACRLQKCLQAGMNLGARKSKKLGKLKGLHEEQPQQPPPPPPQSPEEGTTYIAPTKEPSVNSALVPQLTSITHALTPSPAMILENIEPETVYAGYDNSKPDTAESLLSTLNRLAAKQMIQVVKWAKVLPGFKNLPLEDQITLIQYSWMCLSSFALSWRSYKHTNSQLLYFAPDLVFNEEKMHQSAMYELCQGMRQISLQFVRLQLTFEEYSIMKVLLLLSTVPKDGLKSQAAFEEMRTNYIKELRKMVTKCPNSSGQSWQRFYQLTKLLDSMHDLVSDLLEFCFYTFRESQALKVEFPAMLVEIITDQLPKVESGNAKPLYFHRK
# Test: NVS_NR_rMR: NovaScreen (NVS) Nuclear Receptor Binding Assay for rat Mineralocorticoid Receptor (MR) (AID 2283355)
# Procedure, shortened: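 Primary HTS ran in duplicate at a single 25 uM concentration, with concentration-series follow-up for actives. Receptor source: adrenalectomized rat brain supernatant, cell-free. Radioligand displacement read by scintillation at 24 h, relative to DMSO baseline.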
row,Structure (SMILES),outcome
1,CCCC(=NOCC)C1=C(O)CC(CC(C)SCC)CC1=O (stereo unspecified),inactive
2,CC(C)N1C(=O)c2ccccc2NS1(=O)=O,inactive
3,CCOc1nc(C(Cl)(Cl)Cl)ns1,inactive
4,COC(=O)NS(=O)(=O)c1ccc(N)cc1,inactive
5,CCOc1cc(C(C)(C)C)ccc1C1COC(c2c(F)cccc2F)=N1 (stereo unspecified),inactive

# Target: Estrogen receptor (Homo sapiens) + Estrogen receptor beta (Homo sapiens) (UniProt P03372+Q92731)
# Sequence (P03372 whole entry, looked up, the tested form may be a part): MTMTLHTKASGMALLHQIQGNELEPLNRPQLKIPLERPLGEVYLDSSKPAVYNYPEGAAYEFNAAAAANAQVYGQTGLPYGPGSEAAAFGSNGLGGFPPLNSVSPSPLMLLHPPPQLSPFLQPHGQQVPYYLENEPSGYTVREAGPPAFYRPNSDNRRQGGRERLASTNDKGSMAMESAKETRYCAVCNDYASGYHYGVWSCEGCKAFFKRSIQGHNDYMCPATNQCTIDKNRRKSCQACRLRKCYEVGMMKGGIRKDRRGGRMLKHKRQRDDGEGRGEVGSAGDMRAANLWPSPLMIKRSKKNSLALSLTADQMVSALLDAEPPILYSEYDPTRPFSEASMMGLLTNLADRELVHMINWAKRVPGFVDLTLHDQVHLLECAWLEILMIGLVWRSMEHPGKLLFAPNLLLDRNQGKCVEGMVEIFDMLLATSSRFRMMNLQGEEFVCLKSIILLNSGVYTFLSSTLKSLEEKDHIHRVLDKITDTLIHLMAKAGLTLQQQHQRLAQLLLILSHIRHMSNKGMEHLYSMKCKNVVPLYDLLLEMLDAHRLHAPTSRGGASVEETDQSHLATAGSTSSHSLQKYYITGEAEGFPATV
# Sequence (Q92731 whole entry, looked up, the tested form may be a part): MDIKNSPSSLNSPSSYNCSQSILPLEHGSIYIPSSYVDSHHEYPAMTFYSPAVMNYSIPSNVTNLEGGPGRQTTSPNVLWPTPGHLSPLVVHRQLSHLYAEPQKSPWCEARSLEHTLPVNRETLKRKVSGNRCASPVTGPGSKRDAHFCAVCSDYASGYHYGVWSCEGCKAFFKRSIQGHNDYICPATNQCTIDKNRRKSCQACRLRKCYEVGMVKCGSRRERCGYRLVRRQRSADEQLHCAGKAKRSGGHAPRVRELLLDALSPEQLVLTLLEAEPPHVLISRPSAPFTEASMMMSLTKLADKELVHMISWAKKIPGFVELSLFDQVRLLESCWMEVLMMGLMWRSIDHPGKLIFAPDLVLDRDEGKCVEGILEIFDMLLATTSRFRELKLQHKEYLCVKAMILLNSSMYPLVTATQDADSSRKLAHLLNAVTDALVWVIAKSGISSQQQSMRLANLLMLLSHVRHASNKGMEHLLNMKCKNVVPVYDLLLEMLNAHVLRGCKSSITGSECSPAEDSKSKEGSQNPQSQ
# Test: OT_ER_ERaERb_1440: Odyssey Thera (OT) 24-hour HEK293T Protein-Complementation Assay for Estrogen Receptor-alpha/-beta Homodimer (AID 2283356);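 also: heteromer of ER alpha and ER beta binding domains; hits raise reporter fluorescence and both agonists and antagonists give an increase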
# Procedure, shortened: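 Stable HEK293T PCA line, ERα LBD 310-547 + ERβ LBD 263-489 fused to reporter fragments; 24 h treatment; fluorescence read by laser scanning cytometry; positive fitting direction relative to DMSO.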
Structure (SMILES),outcome,AC50
CC(C)N1C(=O)N(c2ccccc2)CSC1=NC(C)(C)C,inactive,–
CC1(C)CCC(=Cc2ccc(Cl)cc2)C1(O)Cn1cncn1 (stereo unspecified),inactive,–
COCc1cnc(C2=NC(C)(C(C)C)C(=O)N2)c(C(=O)O)c1 (stereo unspecified),inactive,–
O=c1n(Cl)c(=O)n(Cl)c(=O)n1Cl,inactive,–
C=C(C)CN(CC)c1c([N+](=O)[O-])cc(C(F)(F)F)cc1[N+](=O)[O-],–,79.2 µM (active)
CN/C(=N\[N+](=O)[O-])NCc1cnc(Cl)s1,inactive,–
Clc1cccc(C(Cl)(Cl)Cl)n1,inactive,–
C=CCOC(=O)C(C)(C)OC(=O)c1cc(-n2c(=O)cc(C(F)(F)F)n(C)c2=O)ccc1Cl,inactive,–
CCCC(=NOCC)C1=C(O)CC(CC(C)SCC)CC1=O (stereo unspecified),inactive,–
CCSC(=O)N1CCCCCC1,inactive,–
Cc1cnc(C2=NC(C)(C(C)C)C(=O)N2)c(C(=O)O)c1 (stereo unspecified),inactive,–
CC(C)Nc1nc(Cl)nc(NC(C)C)n1,inactive,–
CCOc1nc(C(Cl)(Cl)Cl)ns1,inactive,–
CS(=O)(=O)c1ccc(C(=O)C2C(=O)CCCC2=O)c([N+](=O)[O-])c1,inactive,–
COC(=O)NC(=S)Nc1ccccc1NC(=S)NC(=O)OC,inactive,–
Nc1c(Cl)c(F)nc(OCC(=O)O)c1Cl,inactive,–
COc1cc(Cl)c(OC)cc1Cl,inactive,–
COP(=O)(OC)O/C(C)=C/C(=O)N(C)C,inactive,–
Nc1c(Cl)c(Cl)nc(C(=O)O)c1Cl,inactive,–
O=C(O)c1c(Cl)ccc2cc(Cl)cnc12,inactive,–
CCC(C)n1c(=O)[nH]c(C)c(Br)c1=O (stereo unspecified),inactive,–
CC1(C)CON(Cc2ccccc2Cl)C1=O,inactive,–
CCOc1nc(F)cc2nc(S(=O)(=O)Nc3c(Cl)cccc3Cl)nn12,inactive,–
COC(=O)NS(=O)(=O)c1ccc(N)cc1,inactive,–
Cc1ccc(N=CN(C)C=Nc2ccc(C)cc2C)c(C)c1,inactive,–
CCOc1cc(C(C)(C)C)ccc1C1COC(c2c(F)cccc2F)=N1 (stereo unspecified),inactive,–
COc1cc(OC)nc(NC(=O)NS(=O)(=O)c2ncccc2OCC(F)(F)F)n1,inactive,–
CS(=O)(=O)c1cc(C(F)(F)F)ccc1C(=O)c1cnoc1C1CC1,inactive,–
CNC(=O)N(C)c1nnc(C(C)(C)C)s1,inactive,–
